Assay outcomes as filed in PubChem BioAssay.
TIM10 inh = growth inhibitors of isogenic TIM10 control yeast, primary screen, counter-screen for tim10-1 yeast inhibitor project, luminescence, uHTS; S. cerevisiae TIM10 strain growth, BacTiter-Glo luminescence, 24 h; inhibition, % at 10 µM; hit rate 1.4% among 330,000; AID 463195, 2010;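 active means inhibition of 40% or more at the single tested concentration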;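 further: wild-type TIM10 isogenic control strain grown at permissive 25 °C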
Beta2AR agonist = beta2AR agonists driving receptor internalization, primary screen, cell-based, FAP fluorogen, flow cytometry | Beta-2 adrenergic receptor (Homo sapiens), P07550 | Am2.2-beta2AR cells | response, % (no concentration beside the values) | hit rate 0.43% among 340,000 | AID 504454, 2011;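 active means response above a set limit, near 3 SD of response in nonfluorescent compounds, cut at about 42% in these data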
Target sequence (P07550 whole entry, looked up): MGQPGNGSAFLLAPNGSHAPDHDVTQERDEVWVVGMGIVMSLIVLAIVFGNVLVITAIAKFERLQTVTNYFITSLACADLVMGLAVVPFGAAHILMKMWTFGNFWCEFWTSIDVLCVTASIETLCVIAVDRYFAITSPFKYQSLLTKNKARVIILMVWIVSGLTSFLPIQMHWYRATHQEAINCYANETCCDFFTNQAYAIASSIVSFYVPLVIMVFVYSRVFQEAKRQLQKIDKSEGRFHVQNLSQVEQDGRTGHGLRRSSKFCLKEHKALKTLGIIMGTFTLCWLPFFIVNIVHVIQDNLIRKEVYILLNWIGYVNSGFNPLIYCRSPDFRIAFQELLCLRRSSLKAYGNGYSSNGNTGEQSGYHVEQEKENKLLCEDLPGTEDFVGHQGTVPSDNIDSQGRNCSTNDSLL
tim23-1 inh = growth inhibitors of tim23-1 mutant yeast, primary screen, luminescence, uHTS. S. cerevisiae tim23-1 growth, BacTiter-Glo luminescence, 24 h. inhibition, % at 20 µM. hit rate 1.3% among 330,000. AID 463212, 2010;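 active means growth inhibition of the mutant yeast at or above 50%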;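 further: temperature-sensitive mutant grown at 25 °C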
tim10-1 inh = growth inhibitors of tim10-1 mutant yeast, primary screen, luminescence, uHTS | inhibition, % at 20 µM | hit rate 2.2% among 330,000 | AID 463190, 2010 | S. cerevisiae tim10-1 ts strain growth, BacTiter-Glo, 24 h;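 active means inhibition of at least 40%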;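 further: mutant grown at 25 °C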
PfHsp90 set2 = growth inhibition of PfHsp90-expressing yeast, primary screen, antimalarial PfHsp90 inhibitor project, S. cerevisiae, BacTiter-Glo luminescence, single point, set 2; inhibition, % at 9.4 µM; BacTiter-Glo ATP, 48 h; yeast lacking PDR1 and PDR3 efflux regulators; hit rate 0.32% among 310,000; AID 504621, 2011;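 active means every replicate shows inhibition above about 80%, whatever the replicate mean, limit read from the data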
tim23-1 confirm = tim23-1 mutant yeast growth inhibitors, confirmation, luminescence, single concentration. shares compounds with tim23-1 inh. S. cerevisiae tim23-1 growth, BacTiter-Glo luminescence, 24 h. inhibition, % at 20 µM. hit rate 83% among 4,400. AID 463218, 2010;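 active means inhibition above about 39% in either of two replicate wells at 20 µM, limit read from the data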;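 further: temperature-sensitive tim23-1 mutant grown at 25 °C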
Each line names hits and unclear results; the compound was inactive in the other large screens (follow-up assays come after a bar, where shown). In the library only some 3.8% were active in any assay of this set; here they are far more common.

CCOC(=O)c1cccc2c1-c1ccccc1/C2=N/O	tim23-1 inh 71 | tim23-1 confirm 54
C(=N/Nc1nccs1)/c1cccnc1	none
O=S(=O)(Nc1ccccc1)C1CCCCC1	none (no result: TIM10 inh, tim23-1 inh, tim10-1 inh)
COc1ccc(C(=O)O/N=C(\N)Cc2cccs2)cc1OC	none
COc1ccc(C(=S)N2CCOCC2)cc1OC(=O)c1ccccc1Cl	none
O=C(CNC(=O)c1cccc(N2C(=O)c3ccccc3C2=O)c1)Nc1ccc(F)c(F)c1	none (no result: PfHsp90 set2)
CCN(CC)c1ccc(NC(=S)NC(=O)C2CCC2)cc1	tim23-1 inh 58 | tim23-1 confirm inactive
COc1ccc(NC(=O)C#Cc2ccccc2)cc1	tim23-1 inh 51.4 | tim23-1 confirm 54.8
Cc1ccc(NC(=S)N/N=C/c2c(Cl)cccc2Cl)c(C)c1	tim23-1 inh 51.5 | tim23-1 confirm 40.2
COc1ccccc1N1CCN(C(=O)c2cc(=O)c3ccc(C)cc3o2)CC1	none
C#CCNCCS(=O)(=O)N(Cc1ccc(Br)cc1)[C@@H](CC(C)C)C(=O)O	none
CC(C)(C)[C@H]1C=C(C(=O)N2CCOCC2)O[C@@H](OCc2ccc(CO)cc2)C1	tim23-1 inh 93 | tim23-1 confirm inactive
Cc1ccc2c(c1)C(=O)N1[C@H]3c4ccccc4OC[C@@H]3[C@H](c3ccccc3)[C@]1(C)C(=O)N2	tim23-1 inh 57, PfHsp90 set2 105 | tim23-1 confirm 60
COc1ccccc1CNS(=O)(=O)c1cc(C(=O)N(C)Cc2cccnc2)c(Cl)cc1Cl	none (no result: TIM10 inh, tim23-1 inh, tim10-1 inh)
COc1ccc(C2CC(=O)Oc3c(C(C)C)ccc(C)c32)cc1 (centres undefined)	tim23-1 inh 54 | tim23-1 confirm 42
O=C(N/N=C/C(Cl)=C/c1ccccc1)c1ccccc1F	tim23-1 inh 51 | tim23-1 confirm inactive
COc1nc(N(C)C)nc(N(OC)S(=O)(=O)c2ccccc2Cl)n1	none (no result: PfHsp90 set2)
COc1ccc(N(C)C(=O)c2ccc(NC(=O)CCS(=O)(=O)c3cccs3)cc2)cc1	none
Cc1ccc(C(=O)NCCCNC(=O)c2ccc(C)nc2)cc1	none
O=C(c1ccco1)N1CCN(C(=O)c2ccc(-c3ccc(Cl)cc3)o2)CC1	tim23-1 inh 51 | tim23-1 confirm 40
CCOC(=O)c1nc2sc3c(c2c(=O)[nH]1)CCCC3	none
CC1=CC[C@@]23CCCN2C(=O)CCC[C@H]3C1	tim23-1 inh 89 | tim23-1 confirm inactive
COC(=O)c1cccc2c(C(=O)O)cc(-c3ccccc3)nc12	none (no result: TIM10 inh, tim23-1 inh, tim10-1 inh)
O=Cc1cn(CCOc2ccccc2F)c2ccccc12	tim23-1 inh 51 | tim23-1 confirm 38
COc1cccc(OC)c1C(=O)NC(=O)Oc1c(F)cccc1F	none
Cn1c(C=O)c(-c2ccc3cc[nH]c3c2)c2ccccc21	tim23-1 inh 64 | tim23-1 confirm 55
CC(O)c1cccc(N=Cc2ccc3ccccc3c2O)c1 (centres undefined)	tim23-1 inh 54 | tim23-1 confirm 42
CC1CC1C(=O)Nc1nc(-c2ccccc2)cs1 (centres undefined)	tim23-1 inh 53 | tim23-1 confirm 47
CC1=C(C#N)c2nc(N)c(C#N)c(C)c2/C1=C\c1ccc(OCC(=O)O)c(Cl)c1	tim23-1 inh 53.9 | tim23-1 confirm 49.3
Cn1c(C=O)c(C#CC(C)(C)O)c2ccccc21	tim23-1 inh 61.4 | tim23-1 confirm 59.9
O=C1c2cccc3cccc(c23)C(=O)N1c1ccccn1	none
Cc1ccc(NC(=O)c2oc3ccc(Br)cc3c2C)cc1S(=O)(=O)N1CCOCC1	none (no result: TIM10 inh, tim23-1 inh, tim10-1 inh, PfHsp90 set2)
Cc1c([N+](=O)[O-])cnc(Sc2ccccc2)c1[N+](=O)[O-]	tim23-1 inh 75 | tim23-1 confirm 73
CNC(=O)N(O)C1N(/N=C/c2cc(Br)ccc2O)C(=S)SC1(C)C (centres undefined)	none
COc1ccc(C(=O)Nc2ccc(NC(=O)Cc3ccccc3)cn2)cc1	none
Cc1ccccc1CSc1nsc(N)n1	tim23-1 inh 52 (no result: PfHsp90 set2) | tim23-1 confirm 50
Cc1csc2nc(O)c(C(=O)NCCC3=CCCCC3)c(=O)n12	tim23-1 inh 66 | tim23-1 confirm 44
CC1CCN(CC2C(=O)O[C@@H]3C[C@@]4(C)CCC[C@H](C)C4=C[C@H]23)CC(C)(C)C1 (some centres undefined)	none
O=C(N/N=C/c1cccc(F)c1)c1csc2c1CCCC2	tim23-1 inh 63 | tim23-1 confirm 62
Cc1cccc(NC(=O)c2cc3ccccc3o2)c1	tim23-1 inh 54 | tim23-1 confirm 41
Cc1ccccc1NS(=O)(=O)c1cc(C(=O)N2CCCC2)ccc1C	none
CC1CCCCN1C(=O)Cn1c(=O)oc2cc(S(=O)(=O)N3CCCC3)ccc21 (centres undefined)	none
Cc1c(C)[n+](=O)c(C)c(C)n1[O-]	none (no result: TIM10 inh, tim23-1 inh, tim10-1 inh)
O=C(CN1C(=O)CCC1=O)Nc1nc(-c2ccccn2)cs1	none
CC(C)n1c2ccccc2c2nc3ccccc3nc21	tim23-1 inh 51 | tim23-1 confirm 52
COc1cc(C2C(C#N)=C(C)NC(C)=C2C#N)cc(OC)c1OC	none
Cc1ccc(NC(=O)c2cnc(SCC(=O)c3ccccc3)n(C)c2=O)cc1	none
O=C1C=C(c2ccc3ncccc3c2)C[C@@H](c2ccc(Cl)cc2)C1	tim23-1 inh 52 | tim23-1 confirm inactive
C/C(=N\NC(=O)CSc1ncccn1)c1ccc2c(c1)OCCO2	tim23-1 inh 53 | tim23-1 confirm inactive
Cc1cccc(Nc2nc(N)c([N+](=O)[O-])c(N3CCCC(C)C3)n2)c1 (centres undefined)	tim23-1 inh 50, PfHsp90 set2 104 | tim23-1 confirm inactive
CCOc1ccccc1CNC(=O)c1ccc(NC(=O)C2=C(C)OCCS2)cc1	none
COc1cccc(NC(=O)COC(=O)CC2CC3CCC2C3)c1 (centres undefined)	tim23-1 inh 56 | tim23-1 confirm 41
C[C@@]12C(=O)Nc3cc(F)c(F)cc3C(=O)N1[C@H]1c3cc(Cl)ccc3OC[C@@H]1[C@@H]2c1ccccc1	tim23-1 inh 51 | tim23-1 confirm 44
O=C1/C(=C/c2ccccc2F)SC(=S)N1CCC(=O)N1CCCCC1CCO (centres undefined)	none
CCOC(=O)N1CCC(NC(=O)c2ccc3c(c2)sc2nc(-c4ccc(OC)cc4)cn23)CC1	none (no result: Beta2AR agonist, PfHsp90 set2)
O=S(=O)(/C=C/C=C/S(=O)(=O)c1ccccc1)c1ccccc1	none (no result: TIM10 inh, tim23-1 inh, tim10-1 inh)
Cc1nc(SCC(=O)N(CC(C)C)C2CCS(=O)(=O)C2)c(C#N)c(C)c1C (centres undefined)	none (no result: PfHsp90 set2)
C[C@@H]1C(c2ccccc2)=NN(c2ccccc2)[C@H]1C(=O)N1CCOC1=O	tim23-1 inh 54 | tim23-1 confirm inactive
O=C(NC(=S)NCCc1ccccc1)c1cccc(Cl)c1	tim23-1 inh 52 | tim23-1 confirm 46
O=c1cc(-c2ccccc2Cl)oc2c(NS(=O)(=O)c3cc(Cl)cc(Cl)c3O)ccc(O)c12	tim23-1 inh 52 (no result: PfHsp90 set2) | tim23-1 confirm inactive
Cc1ccccc1Oc1nc2c(C)cccn2c(=O)c1/C=C(\C#N)C(=O)Nc1c(C)n(C)n(-c2ccccc2)c1=O	none
Cc1nc2ccc(NS(=O)(=O)c3ccc(Br)cc3)cc2s1	tim23-1 inh 51.1 | tim23-1 confirm inactive
